The values that follow come from PubChem BioAssay (NCATS).

In assay [1] the target is Cytochrome P450 3A4 (Homo sapiens) (UniProt P08684). In words: qHTS Assay for Activators of Cytochrome P450 3A4 (AID 885). Further: nearly all actives have a fitted effect of over 65% in size. The method in brief:
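Human CYP3A4 dealkylates Luciferin-PPXE to luciferin, which luciferase detection converts to light. Substrate was at its KM (25uM), buffer 200mM KPO4, reaction 60 min at RT.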

Assay [2] is described as follows: Confirmation and Secondary Assay for Modulators of Hemoglobin Beta Chain Splicing at IVS2 654 locus (AID 910).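 Further: HeLa cells stably carrying EGFP split by mutant beta-globin IVS2-654 intron.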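 Further: potency means the concentration at half of the fitted maximal effect; potency of activators that raise GFP signal by restoring correct splicing.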 In a few lines:
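HeLa cells stably expressing EGFP interrupted by β-globin IVS2-654 intron, seeded overnight in Opti-MEM/2% FCS, then treated 2 days at 37 °C. Restored splicing read as total peak GFP intensity per well by laser scanning cytometry (488 nm excitation, 500–520 nm emission); 500 nM antisense PNA as control.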

The nature of assay [3]: Confirmation and Secondary Assay for Modulators of Hemoglobin Beta Chain Splicing at IVS2 705 locus (AID 930).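 Further: HeLa cells stably expressing the EGFP-705 splicing reporter; GFP fluorescence per well restored by corrected splicing of the IVS2-705 intron in EGFP; series mostly up to about 46 µM; % of control where 0% means no effect.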 The method in brief: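 HeLa IVS2-705 EGFP reporter cells, 500/well, compound 2 d at 37C; correct splicing yields fluorescent EGFP. Control: 500 nM antisense PNA. Read-out: total peak GFP intensity.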
Assay [4] addresses Ubiquitin carboxyl-terminal hydrolase 1 (Homo sapiens) (UniProt O94782). In words: Inhibitors of USP1/UAF1: Pilot qHTS (AID 504865). Further: nearly all actives have a fitted effect of over 35% in size. Further: potency means the concentration at half of the fitted maximal effect. The method in brief:
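USP1/UAF1 complex at 1 nM preincubated 15 min at room temperature with compound, then Ub-Rho substrate added at 150 nM final. Fluorescence (480/540 nm) read kinetically in 50 mM HEPES pH 7.8, 0.5 mM EDTA, 1 mM TCEP, 0.1 mg/ml BSA, 0.01% Tween-20.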

Assay [5] deals with Mitogen-activated protein kinase 10 (Mus musculus) (UniProt Q61831). The assay can be described thus: JNK3 AlphaScreen Assay (AID 530; active means well fitted curve in either direction with a large enough effect, not every such curve was filed as active;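 further: kinase came from lysate of stimulated human HepG2 cells; signal reports phosphorylation of biotinylated GST-cJun 1-79 at Ser73 with 10 µM ATP; series mostly up to about 57 µM; on the % scale 0 is the no-effect control and ±100 the full control effect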). In a few lines: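 Activity was read by AlphaScreen after JNK3-containing HepG2 lysate (cytokine pre-activated) phosphorylated biotinylated GST-cJun with 10 uM ATP at room temperature. Phospho-Ser73 cJun antibody with Protein-A acceptor beads provided detection.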

Assay [6] concerns the target 3',5'-cyclic-AMP phosphodiesterase 4B (Homo sapiens) (UniProt Q07343). In words: qHTS Assay for Inhibitors of PDE-IV (AID 607; active means well fitted activation curve with a large enough effect in the main read-out, with a control signal flat, not every such curve was filed as active; further: % of control where 0% means no effect). In a few lines: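 HEK293 ACTOne cells with CNG channel (1000/well), endogenous PDE4; membrane potential dye, compounds up to 22.9 uM final. Fluorescence Ex 535/Em 590; RO 20-1724 (100 uM final) as reference.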
The target of assay [7] is Cytochrome P450 3A4 (Homo sapiens) (UniProt P08684). In words: qHTS Assay for Inhibitors and Substrates of Cytochrome P450 3A4 (AID 884). Further: nearly all actives have a fitted effect of over 50% in size. Further: potency means the concentration at half of the fitted maximal effect. In a few lines:
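Luminescent readout of luciferin produced by CYP3A4 (20 nM) dealkylation of Luciferin-PPXE, 25 uM (its KM). NADPH-driven reaction ran 60 min at RT after 10 min compound preincubation; data scaled to 57 uM ketoconazole as 100% inhibition.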

The target in assay [8] is Androgen receptor (Homo sapiens) (UniProt P10275). In words: qHTS assay for small molecule agonists of androgen receptor signaling (AID 588515; active means well fitted curve in the direction sought with a large enough effect in the signal ratio, with a control signal flat; the % refers to the signal ratio; further: on the % scale 0 is the no-effect control and ±100 the full control effect). To be noted: AR-UAS-bla HEK293, beta-lactamase ratio, agonist 16 h; stronger effect = higher value. The method in brief: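 Stimulation of an AR-responsive β-lactamase reporter in GripTite HEK293 cells was measured after 16 h compound exposure at 37 °C, via CCF4 fluorescence after 2 h RT. EC50 from Hill fits, normalized to R1881 at 30 nM.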

For assay [9] the target is unchanged. The assay can be described thus: qHTS assay for small molecule antagonists of androgen receptor signaling (AID 588516; active means well fitted curve in the direction sought with a large enough effect in the signal ratio, with a control signal flat, not every such curve was filed as active; the % refers to the signal ratio; further: on the % scale 0 is the no-effect control and ±100 the full control effect). In a few lines: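 AR-UAS-bla GripTite HEK 293 cells (2000/well) treated with compound titrations plus 10 nM R1881 for 16 h at 37C. Beta-lactamase read by CCF4 FRET (460/530 nm); IC50 from Hill fits, normalized to R1881 and DMSO control wells.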

Assay [10] concerns the target Bile acid receptor (Homo sapiens) (UniProt Q96RI1). The assay can be described thus: qHTS assay for small molecule antagonists of farnesoid X receptor signaling (AID 588526; calls by dose curve; further: on the % scale 0 is the no-effect control and ±100 the full control effect). In a few lines:
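Antagonist mode: titrated compounds tested against chenodeoxycholic acid stimulation (normalized to 50 uM CDCA and DMSO) in GeneBLAzer HEK293T cells for 16 h. Beta-lactamase read by CCF4 fluorescence; IC50 from Hill fits.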

The target of assay [11] is Vitamin D3 receptor (Homo sapiens) (UniProt P11473). The assay can be described thus: qHTS assay for small molecule agonists of vitamin D receptor signaling (AID 588543; calls by dose curve;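 further: 0% = DMSO basal and 100% = reference agonist control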). In a few lines:
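VDR-UAS-bla HEK293T cells, 2000/well, 2% charcoal-stripped FBS; compound titration 16 h at 37 C; CCF4 beta-lactamase ratio read. Normalized to 50 nM 1-alpha,25-dihydroxyvitamin D3 (100%) and DMSO; Hill fit gives EC50, efficacy.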

The nature of assay [12]: qHTS assay for small molecule agonists of the antioxidant response element (ARE) signaling pathway (AID 651741; active means well fitted activation curve with a large enough effect in the signal ratio; the % refers to the signal ratio; further: potency means the concentration at half of the fitted maximal effect; on activation: % of control where 0% means no effect). The method in brief:
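Stably integrated ARE-beta-lactamase reporter HepG2 cells; 16 h compound incubation, 37 C; LiveBLAzer FRET substrate 2 h at room temperature; fluorescence intensity.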

Assay [13] concerns the target Nuclear receptor subfamily 1 group I member 2 (Rattus norvegicus) (UniProt Q9R1A7). The assay can be described thus: qHTS assay for small molecule activators of the rat pregnane X receptor (rPXR) signaling pathway (AID 651751; call rule not given here; further: 0% is about no effect). To be noted: rPXR reporter cells, luciferase (One-Glo), 24 h.
A short description of assay [14]: qHTS assay for small molecule activators of the human pregnane X receptor (PXR) signaling pathway (AID 720659; call rule not given here; further: 0% is about no effect).
The target in assay [15] is Glucocorticoid receptor (Homo sapiens) (UniProt P04150). In words: qHTS assay for small molecule agonists of glucocorticoid receptor signaling (AID 588532; active means well fitted curve in the direction sought with a large enough effect in the signal ratio, with a control signal flat; the % refers to the signal ratio;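 further: 100% = dexamethasone at 0.1 µM and 0% = DMSO only wells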). To be noted: HeLa MMTV-bla, beta-lactamase ratio, agonist, 18 h; activation: stronger effect = higher value, percent of dexamethasone control, DMSO zero. In a few lines: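 MMTV-bla HeLa beta-lactamase reporter cells in 1% charcoal/dextran FBS medium, compounds up to 92 uM for 18 h at 37 C, CCF4 readout; normalized to 0.1 uM dexamethasone (100%), EC50 and efficacy from Hill fits.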

Assay [16] can be described thus: qHTS assay for small molecule antagonists of peroxisome proliferator-activated receptor delta signaling (AID 588535; active means well fitted inhibition curve with a large enough effect in the signal ratio, with a control signal flat, not every such curve was filed as active; the % refers to the signal ratio;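 on max response: cells co-treated with a PPAR-delta agonist as stimulator during compound exposure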). The following applies: HEK293T PPARd-UAS-bla, beta-lactamase FRET ratio, 18 h; 460 nm channel. In a few lines:
(§1)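 Fluorescence from CCF4-loaded GeneBLAzer PPAR-delta-UAS-bla HEK293T cells (2 hrs RT loading) quantified reporter inhibition after an 18 hr, 37 C compound exposure across a titration.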

The target of assay [17] is Peroxisome proliferator-activated receptor delta (Homo sapiens) (UniProt Q03181). The description is as above. In a few lines: as §1
Assay [18] deals with Bile acid receptor (Homo sapiens) (UniProt Q96RI1). In words: qHTS assay for small molecule agonists of farnesoid X receptor signaling (AID 588527; calls by dose curve;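 further: series mostly up to about 77 µM; 0% = vehicle basal and 100% = reference agonist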). The following applies: HEK293T FXR-UAS-bla, beta-lactamase ratio, 16 h; activation: stronger effect = higher value. In a few lines: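 FXR-UAS-bla HEK293T cells (10% dialyzed FBS) preincubated 5-7 h at 37 C, then compounds at up to 92 uM for 16 h at 37 C. CCF4 beta-lactamase read-out after 2 h RT. Normalized to chenodeoxycholic acid (100 uM) and DMSO; Hill fit gave EC50 and efficacy.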

Assay [19] is described as follows: qHTS assay for small molecule activators of the nuclear factor-kappa B (NF-kB) signaling pathway (AID 651749; active means well fitted activation curve with a large enough effect in the signal ratio; the % refers to the signal ratio; further: series mostly up to about 77 µM; % of control where 0% means no effect). To be noted: NF-kB-bla ME-180 cells, beta-lactamase FRET ratio, 16 h; activation: stronger effect = higher value. The method in brief:
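In this qHTS format, compounds acting as activators increase NF-kB-driven beta-lactamase in ME-180 cells, measured as disrupted FRET after 16 hr exposure at 37C and 5% CO2.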

Values joined by “and” are separate entries in the source; they are usually repeats but may differ in a detail not shown here. Equal entries are not always repeated. Records with an inconclusive call do not appear. Active and inactive are the calls of the source. Unless noted, the call rests on the fitted dose curve; in most records, active means well fitted curve in the direction sought with a large enough effect; inconclusive means small, poorly fitted or top-dose-only effect, or another doubt; inactive means no such curve, though single readings can be large; an effect the other way counts as inactive or inconclusive.

Sequence of Vitamin D3 receptor (Homo sapiens) (P11473 whole entry, looked up): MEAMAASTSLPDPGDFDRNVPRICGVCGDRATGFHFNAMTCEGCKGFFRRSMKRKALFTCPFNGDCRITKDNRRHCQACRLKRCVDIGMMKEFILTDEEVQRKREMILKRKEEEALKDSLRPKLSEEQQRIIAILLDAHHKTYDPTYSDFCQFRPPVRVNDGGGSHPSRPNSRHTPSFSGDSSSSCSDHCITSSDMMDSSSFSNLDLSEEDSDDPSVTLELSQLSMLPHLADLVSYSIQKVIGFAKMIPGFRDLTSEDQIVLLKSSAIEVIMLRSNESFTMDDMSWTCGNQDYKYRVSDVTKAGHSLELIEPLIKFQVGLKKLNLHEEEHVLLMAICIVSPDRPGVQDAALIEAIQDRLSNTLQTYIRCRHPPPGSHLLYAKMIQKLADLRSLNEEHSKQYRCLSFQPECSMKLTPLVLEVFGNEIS
Sequence of Nuclear receptor subfamily 1 group I member 2 (Rattus norvegicus) (Q9R1A7 whole entry, looked up): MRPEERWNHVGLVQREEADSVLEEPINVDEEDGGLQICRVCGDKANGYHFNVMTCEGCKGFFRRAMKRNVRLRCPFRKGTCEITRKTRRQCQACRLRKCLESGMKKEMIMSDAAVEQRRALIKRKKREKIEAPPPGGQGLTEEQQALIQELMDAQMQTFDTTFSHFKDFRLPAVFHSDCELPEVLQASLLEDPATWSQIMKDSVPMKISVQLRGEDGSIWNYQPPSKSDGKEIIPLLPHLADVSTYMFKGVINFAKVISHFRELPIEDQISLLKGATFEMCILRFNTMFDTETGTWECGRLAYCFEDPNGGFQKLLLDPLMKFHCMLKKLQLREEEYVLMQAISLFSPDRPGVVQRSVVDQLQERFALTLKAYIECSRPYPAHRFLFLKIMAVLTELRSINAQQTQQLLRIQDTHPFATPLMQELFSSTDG
Sequence of Bile acid receptor (Homo sapiens) (Q96RI1 whole entry, looked up): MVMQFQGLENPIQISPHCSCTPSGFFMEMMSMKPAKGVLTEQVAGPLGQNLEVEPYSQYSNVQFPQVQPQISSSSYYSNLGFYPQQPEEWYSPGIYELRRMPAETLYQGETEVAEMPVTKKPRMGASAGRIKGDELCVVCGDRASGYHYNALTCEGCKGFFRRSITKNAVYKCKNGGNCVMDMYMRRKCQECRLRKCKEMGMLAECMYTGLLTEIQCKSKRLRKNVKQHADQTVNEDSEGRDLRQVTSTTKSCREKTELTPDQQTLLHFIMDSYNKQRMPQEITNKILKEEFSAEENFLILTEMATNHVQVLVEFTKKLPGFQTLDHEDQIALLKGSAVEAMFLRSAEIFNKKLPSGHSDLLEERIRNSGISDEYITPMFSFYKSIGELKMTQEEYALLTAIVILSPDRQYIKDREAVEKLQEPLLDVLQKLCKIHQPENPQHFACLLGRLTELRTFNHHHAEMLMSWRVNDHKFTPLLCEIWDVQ
Sequence of Cytochrome P450 3A4 (Homo sapiens) (P08684 whole entry, looked up): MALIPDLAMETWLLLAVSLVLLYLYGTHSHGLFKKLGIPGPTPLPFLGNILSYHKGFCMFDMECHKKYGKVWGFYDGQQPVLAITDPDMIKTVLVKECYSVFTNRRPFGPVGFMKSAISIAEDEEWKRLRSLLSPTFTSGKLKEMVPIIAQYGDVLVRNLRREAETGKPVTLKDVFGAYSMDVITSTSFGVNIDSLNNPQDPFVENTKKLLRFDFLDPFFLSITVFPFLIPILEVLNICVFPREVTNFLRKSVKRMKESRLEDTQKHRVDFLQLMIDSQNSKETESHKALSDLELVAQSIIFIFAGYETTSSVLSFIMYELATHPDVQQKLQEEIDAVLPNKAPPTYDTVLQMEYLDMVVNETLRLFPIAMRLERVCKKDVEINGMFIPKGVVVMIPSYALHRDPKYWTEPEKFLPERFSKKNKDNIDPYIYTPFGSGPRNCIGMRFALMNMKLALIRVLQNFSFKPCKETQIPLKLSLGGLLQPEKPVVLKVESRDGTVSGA
Sequence of Androgen receptor (Homo sapiens) (P10275 whole entry, looked up): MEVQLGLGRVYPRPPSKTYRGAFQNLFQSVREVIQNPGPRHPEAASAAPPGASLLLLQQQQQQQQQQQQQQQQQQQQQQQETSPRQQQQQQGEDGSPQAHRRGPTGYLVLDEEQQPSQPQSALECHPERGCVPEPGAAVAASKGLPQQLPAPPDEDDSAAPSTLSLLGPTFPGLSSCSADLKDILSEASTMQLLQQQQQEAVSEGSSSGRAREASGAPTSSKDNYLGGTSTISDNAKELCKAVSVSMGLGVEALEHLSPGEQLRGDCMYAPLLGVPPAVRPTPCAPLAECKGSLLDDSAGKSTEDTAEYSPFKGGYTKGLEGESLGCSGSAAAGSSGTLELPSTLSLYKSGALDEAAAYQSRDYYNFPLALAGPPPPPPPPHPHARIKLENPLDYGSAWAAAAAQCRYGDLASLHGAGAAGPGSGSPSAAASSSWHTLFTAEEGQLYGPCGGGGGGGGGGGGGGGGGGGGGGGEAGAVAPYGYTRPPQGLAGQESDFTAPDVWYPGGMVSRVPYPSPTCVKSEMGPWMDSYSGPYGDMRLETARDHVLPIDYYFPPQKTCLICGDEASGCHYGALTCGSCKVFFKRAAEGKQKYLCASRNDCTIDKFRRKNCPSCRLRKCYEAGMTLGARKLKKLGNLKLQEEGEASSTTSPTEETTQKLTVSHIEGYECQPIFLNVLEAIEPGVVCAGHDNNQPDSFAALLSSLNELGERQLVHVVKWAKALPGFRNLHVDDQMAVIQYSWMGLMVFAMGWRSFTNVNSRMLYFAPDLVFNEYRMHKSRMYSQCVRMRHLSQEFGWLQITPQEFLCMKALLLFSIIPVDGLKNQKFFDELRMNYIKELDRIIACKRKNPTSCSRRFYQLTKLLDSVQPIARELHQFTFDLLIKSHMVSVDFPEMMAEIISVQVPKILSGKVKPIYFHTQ
Sequence of Ubiquitin carboxyl-terminal hydrolase 1 (Homo sapiens) (O94782 whole entry, looked up): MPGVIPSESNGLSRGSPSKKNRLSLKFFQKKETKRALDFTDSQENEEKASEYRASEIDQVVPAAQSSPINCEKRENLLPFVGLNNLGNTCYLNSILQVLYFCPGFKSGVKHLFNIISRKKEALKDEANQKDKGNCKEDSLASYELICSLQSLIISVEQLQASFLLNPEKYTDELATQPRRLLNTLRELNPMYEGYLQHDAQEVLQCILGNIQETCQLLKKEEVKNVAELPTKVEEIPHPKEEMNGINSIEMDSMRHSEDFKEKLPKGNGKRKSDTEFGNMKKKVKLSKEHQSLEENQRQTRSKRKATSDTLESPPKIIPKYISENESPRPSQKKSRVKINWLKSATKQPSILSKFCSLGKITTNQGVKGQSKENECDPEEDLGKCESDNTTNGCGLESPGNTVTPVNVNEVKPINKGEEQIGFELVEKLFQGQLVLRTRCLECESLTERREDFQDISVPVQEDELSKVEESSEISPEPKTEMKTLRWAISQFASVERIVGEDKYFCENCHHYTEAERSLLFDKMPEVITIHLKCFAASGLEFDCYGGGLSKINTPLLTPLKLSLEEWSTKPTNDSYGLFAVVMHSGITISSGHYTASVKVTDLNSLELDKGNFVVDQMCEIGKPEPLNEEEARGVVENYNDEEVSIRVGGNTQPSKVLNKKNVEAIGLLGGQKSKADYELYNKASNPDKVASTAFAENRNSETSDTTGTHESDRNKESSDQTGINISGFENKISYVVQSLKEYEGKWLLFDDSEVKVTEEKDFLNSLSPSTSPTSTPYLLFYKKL
Sequence of Glucocorticoid receptor (Homo sapiens) (P04150 whole entry, looked up): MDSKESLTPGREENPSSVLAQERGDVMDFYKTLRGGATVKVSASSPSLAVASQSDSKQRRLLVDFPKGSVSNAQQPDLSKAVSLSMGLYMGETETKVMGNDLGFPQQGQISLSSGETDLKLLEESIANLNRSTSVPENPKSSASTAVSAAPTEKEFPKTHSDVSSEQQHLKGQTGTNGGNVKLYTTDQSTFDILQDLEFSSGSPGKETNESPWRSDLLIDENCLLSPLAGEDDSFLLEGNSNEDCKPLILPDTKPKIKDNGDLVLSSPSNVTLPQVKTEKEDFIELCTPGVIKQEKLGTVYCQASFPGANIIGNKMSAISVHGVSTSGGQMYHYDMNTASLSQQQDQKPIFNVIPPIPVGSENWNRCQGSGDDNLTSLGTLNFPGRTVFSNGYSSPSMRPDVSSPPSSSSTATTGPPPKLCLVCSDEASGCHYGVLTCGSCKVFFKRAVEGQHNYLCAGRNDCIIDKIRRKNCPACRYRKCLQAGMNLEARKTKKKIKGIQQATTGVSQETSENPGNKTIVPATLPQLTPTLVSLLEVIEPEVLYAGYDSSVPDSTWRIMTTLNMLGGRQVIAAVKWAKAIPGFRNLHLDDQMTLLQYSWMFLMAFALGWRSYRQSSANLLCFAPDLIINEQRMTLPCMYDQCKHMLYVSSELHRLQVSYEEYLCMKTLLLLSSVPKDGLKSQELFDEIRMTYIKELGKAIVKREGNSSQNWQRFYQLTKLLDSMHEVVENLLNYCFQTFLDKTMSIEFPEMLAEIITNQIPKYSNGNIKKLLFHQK
Sequence of Peroxisome proliferator-activated receptor delta (Homo sapiens) (Q03181 whole entry, looked up): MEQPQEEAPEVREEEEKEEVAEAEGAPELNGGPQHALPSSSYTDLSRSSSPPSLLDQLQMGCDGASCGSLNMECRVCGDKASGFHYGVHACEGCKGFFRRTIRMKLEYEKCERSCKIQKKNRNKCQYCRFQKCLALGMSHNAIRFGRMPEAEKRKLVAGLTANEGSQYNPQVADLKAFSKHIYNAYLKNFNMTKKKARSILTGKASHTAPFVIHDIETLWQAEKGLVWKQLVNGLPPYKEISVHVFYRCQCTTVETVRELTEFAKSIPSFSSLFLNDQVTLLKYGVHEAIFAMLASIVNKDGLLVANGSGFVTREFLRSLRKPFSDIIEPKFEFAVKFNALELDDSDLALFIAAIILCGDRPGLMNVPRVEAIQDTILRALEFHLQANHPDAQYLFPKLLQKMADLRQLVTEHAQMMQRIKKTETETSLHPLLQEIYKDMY

For the compound `COC(=O)[C@]1(C)CC[C@@]2(C)CC[C@@]3(C)C4=CC=C5C(=CC(=O)C(O)=C5C)[C@@]4(C)CC[C@@]3(C)C2C1` (some centres not stated), the Potency result in [1] and in [2] was “inactive” each time. Besides, in assay [3], the compound was classed as inactive. Also, the Potency in assay [4] was 44.7 µM (active).
In the case of `COC(=O)[C@@H]1C[C@H]1[C@@H](NP(=O)(c1ccccc1)c1ccccc1)c1ccccc1`, the call in assay [5] and in assay [6] was inactive.
With `CC[C@]1(O)CC(O[C@@H]2CC(N(C)C)C(O)C(C)O2)c2c(cc3c(c2O)C(=O)c2c(O)cccc2C3=O)C1C(=O)OC` (some centres not stated), in assay [1], the Potency entry was “inactive”. Besides, the Potency was 15.8 µM (active) in assay [2] and 56.2 µM (active) in [4].
For the compound `COc1ccc(C(=O)O)cc1OC`, the Potency entry in [7], in [2] and in assay [4] was “inactive” in each case. Also, the compound was classed as inactive in [3].
As to `C[C@H]1O[C@H](O[C@H]2[C@H](O)[C@@H](O)[C@@H](O)[C@H](O)[C@@H]2O)[C@@H](N)C[C@@H]1NC(=N)C(=O)O`, the Potency entry in assay [7], in assay [2] and in [4] was “inactive” each time. The result in assay [3] was inactive.
Turning to `CC(CO)NC(=O)C1C=C2c3cccc4[nH]cc(c34)C[C@H]2N(C)C1` (some centres not stated), the Potency entry in assay [7], in assay [2] and in assay [4] was “inactive” each time. For the same compound, in assay [3], the compound was called inactive.
For the compound `CCCC/C(C)=C/[C@@H](NP(=O)(c1ccccc1)c1ccccc1)c1ccccc1`, in [5], the call was inactive. Besides, the Potency in assay [7] was 2.51 µM (active).
As to `CNC(=O)[C@H]1C[C@@H]1[C@H](NP(=O)(c1ccccc1)c1ccccc1)c1ccccc1`, the outcome in [5] and in assay [6] was inactive.
On to `CN(CCC(N)CC(=O)NC1C=CC(n2ccc(N)nc2=O)OC1C(=O)O)C(=N)N` (configuration not stated), for which the Potency in assay [7] is 0.199 µM (active). Besides, the Potency entry in assay [2] and in [4] was “inactive” in each case. In addition, in assay [3], the compound was classed as inactive.
Turning to `COC(=O)[C@H]1C[C@@H]1[C@H](NP(=O)(c1ccccc1)c1ccccc1)c1ccccc1`, the outcome in assay [5] was inactive.
On to `C[C@@H]1O[C@H](O[C@H]2C[C@@H](O)[C@]3(CO)[C@H]4[C@H](O)C[C@]5(C)[C@@H](C6=CC(=O)OC6)CC[C@@]5(O)[C@H]4CC[C@]3(O)C2)[C@@H](O)[C@H](O)[C@H]1O`, for which the call in assay [5] was inactive.
As for `CCCC/C=C/[C@@H](NP(=O)(c1ccccc1)c1ccccc1)c1ccccc1OC`, the call in assay [5] was inactive. The Potency in assay [7] is 6.31 µM (active). Besides, in assay [1], the Potency entry was “inactive”.
On to `COc1ccc2c(c1OC)C(=O)O[C@@H]2[C@H]1c2cc3c(cc2CCN1C)OCO3`, for which the result in assay [5] was inactive.
On the same count and under the same terms, to `c1ccc2ncccc2c1` belongs “inactive”.
Turning to `CNC(=O)Oc1cccc2c1OC(C)(C)C2O` (configuration not stated), the activation in assay [8] was 3.8% (inactive). Further, the Potency result in assay [9] and in assay [10] was “inactive” each time. Also, the outcome in assay [11] and in assay [14] was inactive. For the same compound, the Potency in [12] is 54.5 µM (active). Besides, in [13], the max response is -0.827% (inactive).
For the compound `C=CC(=O)NCO`, the activation in [8] was -1.79% (inactive) and 14.2% (inactive); in assay [15] it was -0.576% (inactive) and 6.11% (inactive). Further, the Potency result in assay [9], in [10] and in assay [17] was “inactive” in each case. Moreover, the max response in [16] was 1.4%; in [13], 3.28% (inactive) and -7.26% (inactive). Further, the outcome in assay [11] and in assay [14] was inactive. Further, the Potency in assay [12] was 501 µM (active).
As to `CCOP(=S)(OCC)Oc1ncn(-c2ccccc2)n1`, the activation was 5.78% (inactive) in [8], 2.14% (inactive) in [18] and 2.03% (inactive) in [19]. For the same compound, the Potency entry in [9], in assay [10], in [17] and in [12] was “inactive” throughout. In assay [16], the max response is 1.15%. Also, the result in assay [11] was inactive.
